Several values for one entry are separate records, joined by “and”; a condition that tells them apart may be missing. Equal values may be shown once. Out of some 16,000 compounds screened, about 2,600 (16%) were called active. Roughly 20% stayed inconclusive and do not appear here. Calls follow the shape of the dose curve; as a rule, active = well fitted curve in the direction sought with a large enough effect; inconclusive = small, poorly fitted or top-dose-only effect, or effect the other way; inactive = no such curve, though single readings can be large or run the other way. Not all results are given here.
Target: Cytochrome P450 2D6 (Homo sapiens) (UniProt P10635)
Assay: Cytochrome panel assay with activity outcomes
Conditions: recombinant CYP, pro-luciferin dealkylation, luminescence, p450-cyp2d6; series mostly up to 57.1 µM; activity, negative = inhibition: at the top concentration
% is scaled to controls: 0 for no effect and ±100 for the full control effect.

Cytochrome P450 2D6 (Homo sapiens), sequence (P10635 whole entry, looked up): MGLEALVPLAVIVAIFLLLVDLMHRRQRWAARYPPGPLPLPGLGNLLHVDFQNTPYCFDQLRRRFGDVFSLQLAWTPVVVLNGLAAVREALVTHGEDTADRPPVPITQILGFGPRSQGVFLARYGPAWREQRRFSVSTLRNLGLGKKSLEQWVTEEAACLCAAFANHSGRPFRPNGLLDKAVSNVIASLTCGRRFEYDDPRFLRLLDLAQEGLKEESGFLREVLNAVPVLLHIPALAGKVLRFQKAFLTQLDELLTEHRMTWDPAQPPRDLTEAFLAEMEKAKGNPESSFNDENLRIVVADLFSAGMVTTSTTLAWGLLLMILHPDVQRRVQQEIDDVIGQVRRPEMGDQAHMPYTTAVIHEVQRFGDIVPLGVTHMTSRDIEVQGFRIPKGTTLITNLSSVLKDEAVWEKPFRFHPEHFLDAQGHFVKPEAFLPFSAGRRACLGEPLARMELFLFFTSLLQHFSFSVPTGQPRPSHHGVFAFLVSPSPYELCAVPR

Row | SMILES | activity, negative = inhibition | AC50
1 | CO[C@]1(NC(=O)Cc2cccs2)C(=O)N2C(C(=O)O)=C(COC(N)=O)CS[C@H]21 | 0.942% [at 25.6 µM] (inactive) | –
2 | Nc1nc(-c2cccnc2)cc(-c2cc(-c3cccnc3)nc(N)n2)n1 | -6.86% [at 11.4 µM] (inactive) | –
3 | COc1cc(/C=N/NC(=O)c2ccncc2)ccc1OC(=O)c1ccc([N+](=O)[O-])cc1 | -15.9% (inactive) | –
4 | Cc1c(-c2ccc(F)cc2)nc(N)c(C#N)c1-c1cccs1 | -11% (inactive) | –
5 | O=C(NCc1cccnc1)C1COc2ccccc2O1 (stereo unspecified) | -9.88% (inactive) | –
6 | Cc1ccccc1-c1ccc2ncnc(NC3CC3)c2c1 | – | 7.94 µM (active)
7 | CCOc1ccc(NC(=O)c2ccc(OC)cc2)cc1 | -3.36% (inactive) | –
8 | CCOC(=O)c1cc(-c2ccc(Cl)cc2)nc2c1c(C)nn2CCC#N | -25.2% (inactive) | –
9 | C#CCCCO/N=C1/C[C@@H](O)[C@@H](O)[C@@H]2[C@H]3C(=O)N(c4ccc(F)cc4F)C(=O)[C@@H]3CC[C@H]12 | -3.2% [at 11.4 µM] (inactive) | –
10 | O=S1(=O)C=C(N2CCOCC2)c2ccccc21 | -18.5% (inactive) | –
11 | O=C(c1ccccc1-c1nc(-c2ccccc2)no1)N1CCOCC1 | -9.18% (inactive) | –
12 | CC(C)(Oc1ccc(-c2cccc3ccccc23)cc1)C(=O)O | 11.3% [at 11.4 µM] (inactive) | –
13 | CCOc1cc(NC(=S)NCC2CCCO2)c(OCC)cc1NC(=O)c1ccccc1C (stereo unspecified) | -28.8% (inactive) | –
14 | CS(=O)(=O)Nc1cccc(-c2ccc3ncnc(N4CCNCC4)c3c2)c1 | 3% (inactive) | –
15 | O=C(NCCCN1CCCCCC1)[C@@H](c1ccccc1)C1CCCCC1 | – | 0.631 µM (active)
16 | CC(=O)Nc1ccc(S(=O)(=O)NC2(C(F)(F)F)NC(=O)N(c3ccc(Cl)cc3)C2=O)cc1 (stereo unspecified) | 5.87% (inactive) | –
17 | Cc1ccc(NC(=O)N/C=C/c2ccco2)cc1C | -29.6% (inactive) | –
18 | Cc1onc(-c2c(F)cccc2Cl)c1C(=O)N[C@@H]1C(=O)N2[C@H]1SC(C)(C)[C@H]2C(=O)O | 16.2% [at 11.4 µM] (inactive) | –
19 | O=C(Nc1ccccc1)N1CC2(CCN(C(=O)c3cnccn3)CC2)C1 | -6.12% (inactive) | –
20 | N.N.O=C(O)C1(C(=O)O)CCC1.[Pt] | -10.9% (inactive) | –
21 | O=C1C2CCCN2C(c2ccccc2F)N1c1ccc(Cl)cc1 (stereo unspecified) | -25.3% (inactive) | –
22 | CC(C)(C)COS(=O)OCC(C)(C)C | -1.05% [at 11.4 µM] (inactive) | –
23 | O=C(O)C[C@@H](C(=O)O)C1c2ccccc2-c2ccccc21 | 6.65% [at 11.4 µM] (inactive) | –

Row | SMILES | activity, negative = inhibition | AC50
24 | COc1ccc(CC(=O)NCc2ccccn2)cc1OC | -3.31% (inactive) | –
25 | CN(C)CC/C=C1\c2ccccc2Sc2ccc(Cl)cc21 | – | 2.51 µM (active)
26 | O=C(Nc1ccccc1Cl)c1ccccc1Cl | -9.19% (inactive) | –
27 | CC[C@H](NC(C)C)[C@H](O)c1ccc(O)c(O)c1 | – | 10 µM (active)
28 | O=c1[nH]c(=O)n(Cc2ccco2)c2c1C(C(F)(F)F)(C(F)(F)F)N=C(CCC1CCCCC1)N2 | -3.9% (inactive) | –
29 | N[C@@H](Cc1nn[nH]n1)C(=O)O | 7.47% [at 11.4 µM] (inactive) | –
30 | CC(=O)Nc1ccc2c(c1)C(=Nc1ccc(C(=O)O)cc1)c1ccccc1-2 | 13% [at 11.4 µM] (inactive) | –
31 | COC(=O)C/C=C\[C@@H](C)[C@@H](/C=N\O[C@@H](C)CN1CCCc2nc(C)c(C)cc21)NS(=O)(=O)c1ccc(C)cc1 | – | 3.16 µM (active)
32 | c1c[nH]c(CN2CCN(Cc3ncc[nH]3)CC2)n1 | -3.74% [at 11.4 µM] (inactive) | –
33 | O=c1c2ccccc2nc(SCc2ccccc2Cl)n1Cc1ccccc1 | -13.8% (inactive) | –
34 | CCC(=O)Nc1nnc(C(C)(C)C)s1 | 1.82% (inactive) | –
35 | CO[C@H]1COC(=O)[C@@H](Cc2ccccc2)NC(=O)[C@@H](C)COC(=O)C/C=C\[C@@H]1C | 2.58% [at 11.4 µM] (inactive) | –
36 | COc1ccc(N2CCN(CCNC(=O)c3c(C)cc(=O)oc3C)CC2)cc1 | 2.34% (inactive) | –
37 | Cc1cccc(CNc2ncncc2-c2ccc(C(=O)N(C)C)cc2)c1 | -9.23% (inactive) | –
38 | O=c1c(CCc2ccccc2)nc2cnc(Oc3cccc(Cl)c3)nc2n1C[C@H]1CCCO1 | -3.35% (inactive) | –
39 | O=C(CSc1nc2ccccc2o1)N1c2ccccc2Sc2ccc(Cl)cc21 | 5.14% (inactive) | –
40 | Cc1noc(C)c1-c1nccc(N(C)Cc2ccco2)n1 | -10.1% (inactive) | –
41 | C/C(=N\NC(=S)Nc1cccc(C)c1)c1ccccc1 | -25.1% (inactive) | –
42 | CC(=O)[C@@H](C)CCO[C@@]1(C)OCC[C@@H]1C | 0.323% [at 11.4 µM] (inactive) | –
43 | CN1CCN(c2ncc3nc(-c4ccc(Cl)cc4)c(=O)n(C4CC4)c3n2)CC1 | 8.63% (inactive) | –
44 | COc1cc(C2C(=O)N(C3CCCC3)CC(=O)N2Cc2ccco2)ccc1OC(C)C (stereo unspecified) | 4.45% (inactive) | –
45 | Cc1ccc(C(=O)NNC(=O)c2cc3cc4ccccc4nc3s2)cc1 | 19.3% (inactive) | –
46 | Nc1nc2ncc(CNc3ccc(C(=O)N[C@@H](CCC(=O)O)C(=O)O)cc3)nc2c(=O)[nH]1 | 4.78% [at 25.6 µM] (inactive) | –

Row | SMILES | activity, negative = inhibition | AC50
47 | COc1ccc(Cn2c(SCc3ccccc3C)nc3cc(OC)c(OC)cc3c2=N)cc1 | – | 1.26 µM (active)
48 | O=C(c1ccccc1)[C@@H]1O[C@H]1c1ccc(-c2ccccc2)cc1 | 3.66% (inactive) | –
49 | COCCN(CCOC)S(=O)(=O)c1ccc(C(=O)Nc2nc(C)c(C(C)=O)s2)cc1 | -11.8% (inactive) | –
50 | COC(=O)c1cnn(C(=O)c2ccccc2Br)c1N | -7.26% (inactive) | –
51 | O=C(O)CCNc1ncnc2nc[nH]c12 | 9.14% [at 11.4 µM] (inactive) | –
52 | NNC(=O)c1ccc[n+](CCc2ccccc2)c1 | – | 2 µM (active)
53 | NS(=O)(=O)c1ccc(N=Nc2nc3[nH]c(=O)[nH]c(=O)c3[nH]2)cc1 | 15.1% [at 11.4 µM] (inactive) | –
54 | COc1ccc(-c2cc(C3CCN(c4cc(Cl)nc(N)n4)CC3)[nH]n2)cc1 | -25.5% (inactive) | –
55 | O=C(OCc1ccc(Cl)cc1Cl)c1cccnc1Cl | – | 15.8 µM (active)
56 | CN1CCN(NC(=O)c2ccccc2F)CC1 | 9.96% (inactive) | –
57 | C/C(Cl)=C/CSc1nnc2n(N)c(=O)c3ccccc3n12 | -14.6% (inactive) | –
58 | Cc1nnc(NC(=O)CSc2ncnc3c2cnn3-c2ccccc2C)s1 | 9.93% (inactive) | –
59 | O=C1c2ccccc2-c2n[nH]c3cccc1c23 | – | 0.398 µM (active)
60 | NC(=S)SCCC(=O)O | 4.51% [at 11.4 µM] (inactive) | –
61 | Cn1cccc1C(=O)N1CCC[C@@]2(CCN(c3ccccc3)C2)C1 | -18.6% (inactive) | –
62 | O=C(Nc1ccc(Br)cc1)C1CCC(=O)N1Cc1ccccc1Cl (stereo unspecified) | -23.9% (inactive) | –
63 | CCn1c(Cc2ccccc2)nnc1SCC(=O)NC(C)(C)C | 1.85% (inactive) | –
64 | C[C@@H](CCc1ccccc1)NC[C@H](O)c1ccc(O)c(C(N)=O)c1 | – | 3.98 µM (active) and 2 µM (active)
65 | CN(CCc1ccc(Cl)c(Cl)c1)CCN1CCCCCC1 | – | 0.126 µM (active)
66 | Clc1ccc2c(c1)C(c1cccs1)=NNC(c1cccnc1)=N2 | – | 10 µM (active)
67 | CN(C)CCCN1c2ccccc2Sc2ccc3ccccc3c21 | – | 1.26 µM (active)
68 | CCOc1ccc(N(C(=O)/C=C/C(=O)Nc2cc(C)on2)C(C(=O)NC2CCCC2)c2ccccc2C)cc1 (stereo unspecified) | – | 14.1 µM (active)
69 | COc1cc(C)cc(OC)c1/C=C\C(=O)O | 2.34% [at 11.4 µM] (inactive) | –

Row | SMILES | activity, negative = inhibition | AC50
70 | Cc1cccc(C)c1NC(=O)C(c1ccccc1)N1CCC1=O (stereo unspecified) | -9.63% (inactive) | –
71 | O=C(Nc1ccc(Cl)cc1)NC1CCCCC1 | -2.71% (inactive) | –
72 | COc1cc(OC)cc(C(=O)Nn2cc(C(=O)N3CCN(C)CC3)c3ccccc3c2=O)c1 | -15.2% (inactive) | –
73 | C=CCOc1ccc(CNC(C)(C)CO)cc1OC | – | 1.41 µM (active)
74 | O=C(NCCCN1CCCC1=O)Nc1ccc(F)c(Cl)c1 | 0.447% (inactive) | –
75 | CSc1nsc(SC)c1NC(=O)Nc1ccccn1 | 20.4% (inactive) | –
76 | Cn1c(-c2sccc2OCc2ccccc2)n[nH]c1=S | -13.7% (inactive) | –
77 | CCOC(=O)c1c2ccc(OCC(=O)N/N=C/c3ccc(Cl)cc3)cc2n2ccccc12 | -6.7% (inactive) | –
78 | CN(C)C(=N)N=C(N)N | -6.01% [at 25.6 µM] (inactive) | –
79 | Cc1cc(C)nc(SCCc2cccc[n+]2C)n1 | -2.83% [at 11.4 µM] (inactive) | –
80 | CN(C)[C@H]1C(=O)C(C(=O)NCN2CCCC2)=C(O)[C@]2(O)C(=O)C3=C(O)c4c(O)cccc4[C@@](C)(O)[C@H]3C[C@@H]12 | -6.78% [at 25.6 µM] (inactive) | –
81 | COc1ccc(CCN2C(=O)C(O)=C(C(=O)c3ccco3)C2c2cccs2)cc1OC (stereo unspecified) | -8.35% (inactive) | –
82 | O=c1[nH][nH]c(C(F)(F)F)c1C=Nc1ccccc1Cl | 3.6% (inactive) | –
83 | Cc1o[nH]c(=O)c1CC[C@H](N)C(=O)O | -9.63% (inactive) | –
84 | O=c1c(-c2ccc(F)c(F)c2)nc2cncnc2n1C1CC1 | -0.558% (inactive) | –
85 | O=C(O)c1ccccc1C(=O)Nc1cc2c(cc1Br)-c1ccccc1C2=O | 16.7% [at 11.4 µM] (inactive) | –
86 | O=C(O)c1c2c(c(O)c3c1CN(C1CCCCC1)CO3)OCN(C1CCCCC1)C2 | 15.7% [at 11.4 µM] (inactive) | –
87 | COc1ccccc1-c1cc(Nc2ccn[nH]2)ncn1 | -4.03% (inactive) | –
88 | O=c1oc2c(Cl)cc(Cl)cc2cc1-c1nnc(Nc2ccccc2F)s1 | 5.36% (inactive) | –
89 | NC(=S)Nc1cccc2cccnc12 | -8.92% (inactive) | –
90 | COC(=O)c1cc(NC(=O)/C=C/c2ccc3c(c2)OCO3)cc(C(=O)OC)c1 | -15.2% (inactive) | –
91 | CC(C)(CNC(=O)c1ccc([N+](=O)[O-])c(Cl)c1)CNC(=O)c1ccc([N+](=O)[O-])c(Cl)c1 | – | 3.16 µM (active)

Reference: PubChem BioAssay AID1851 (National Center for Advancing Translational Sciences (NCATS), 2009)
